Test systems include DU-145 prostate; K-562 leukemia; MALME-3M melanoma; MDA-MB-231 breast; RXF 393 renal; SF-268 CNS; SF-295 CNS; SF-539 CNS; UACC-257 melanoma; M14 melanoma; HCT-15 colon; HT29 colon; SNB-75 CNS; SNB-19 CNS; U251 CNS; PC-3 prostate; SK-MEL-5 melanoma; UACC-62 melanoma; LOX IMVI melanoma; SK-MEL-28 melanoma.
What all share (assay): NCI-60 one-dose screen, 48 h (100 = growth as untreated, 0 = no growth, -100 = all killed)
What all share (settings): 10 µM unless noted

This is part of a sample that, as a whole, favours compounds with a hit. Of some 83,000 tested, about 20% had one in any assay.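 In brief: 96-well plates, 48 h treatment, single concentration, percent growth endpoint.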 Unmarked numbers belong to inactive results. The source made the active and inactive calls. Rule for the calls: active = growth percent below 10; inactive = the rest.

Regarding `CN(C)CCCn1c(=O)c2cc([N+](=O)[O-])ccc2c2cnc3[nH]ccc3c21`, the growth in the assay on DU-145 prostate was 50.5%; with K-562 leukemia, -32.4% (active); in the assay with MALME-3M melanoma, 68.8%; in the assay with MDA-MB-231 breast, 65.5%; in the assay on RXF 393 renal it was 56.3%; in the assay on SF-268 CNS it was 45.9%. In addition, the growth with SF-295 CNS was 43.9%; in the assay on SF-539 CNS it was 50.9%; in the assay with UACC-257 melanoma, 87.2%; in the assay with M14 melanoma, 67.6%; in the assay on HCT-15 colon, 48%; with HT29 colon, 16.2%. For the same compound, the growth in the assay on SNB-75 CNS was 49.5%; with SNB-19 CNS, 53.5%; in the assay with U251 CNS, 57.4%; in the assay with PC-3 prostate, 48.4%; with SK-MEL-5 melanoma it was 69.4%; in the assay with UACC-62 melanoma, 74.6%. Moreover, the growth is 38.5% with LOX IMVI melanoma and 104% in the assay on SK-MEL-28 melanoma.

For the compound `O=C(O)c1cc2cc(OCc3ccccc3)ccc2[nH]1`, the growth with DU-145 prostate was 114%; with K-562 leukemia, 112%; with MALME-3M melanoma, -20.3% (active); in the assay on MDA-MB-231 breast it was 99.1%; in the assay with RXF 393 renal, 111%; in the assay with SF-268 CNS it was 99.9%. The growth with SF-295 CNS is 108%; in the assay with SF-539 CNS, 87.5%; in the assay on UACC-257 melanoma it was 48%; with M14 melanoma, 106%; with HCT-15 colon it was 92.3%; in the assay with HT29 colon it was 114%. In addition, the growth in the assay on SNB-75 CNS is 87.8%; in the assay on SNB-19 CNS it was 86.4%; with U251 CNS, 105%; in the assay on PC-3 prostate it was 102%; in the assay on SK-MEL-5 melanoma, 84.1%; in the assay on UACC-62 melanoma, 79.3%. The figures for the growth in the assay with LOX IMVI melanoma and with SK-MEL-28 melanoma were 96.7% and 48%, respectively.

For `CC(C)CC1NC(=O)C(CC(C)C)N(CO)C1=O` (stereo not given), the growth with DU-145 prostate was 119%; with K-562 leukemia, 97.1%; in the assay with MALME-3M melanoma, 101%; in the assay with MDA-MB-231 breast, 97.1%; with RXF 393 renal it was 111%; with SF-268 CNS it was 112%. In addition, the growth in the assay on SF-295 CNS is 120%; in the assay with SF-539 CNS it was 111%; with UACC-257 melanoma it was 102%; in the assay on M14 melanoma, 101%; in the assay on HCT-15 colon it was 103%; in the assay with HT29 colon it was 94.3%. Moreover, the growth was 93.4% with SNB-75 CNS; 99.6% with SNB-19 CNS; 111% with U251 CNS; 97.3% in the assay with PC-3 prostate; 104% in the assay with SK-MEL-5 melanoma; 96.9% with UACC-62 melanoma. The growth in the assay on LOX IMVI melanoma was 106%; in the assay on SK-MEL-28 melanoma, 121%.

In the case of `O=C(Nc1ccncc1)C(=O)c1cn(S(=O)(=O)c2cccc(Cl)c2F)c2ccccc12`, the growth in the assay on DU-145 prostate is 96.9%; in the assay on K-562 leukemia, 23.9%; in the assay with MALME-3M melanoma, 53.7%; in the assay on MDA-MB-231 breast, 78.2%; in the assay with RXF 393 renal, 92.5%; in the assay on SF-268 CNS it was 80.6%. Moreover, the growth with SF-295 CNS was 67.9%; in the assay on SF-539 CNS, 83.2%; in the assay with UACC-257 melanoma, 89.6%; with M14 melanoma it was 59.2%; in the assay on HCT-15 colon, 50%; in the assay with HT29 colon, 50%. The growth was 80.7% in the assay on SNB-75 CNS; 82.7% with SNB-19 CNS; 73.6% in the assay on U251 CNS; 75.8% in the assay with PC-3 prostate; 57.5% in the assay with SK-MEL-5 melanoma; 57% in the assay on UACC-62 melanoma. Moreover, the growth in the assay with LOX IMVI melanoma is 51.3%; in the assay on SK-MEL-28 melanoma it was 95.1%.

Consider `Fc1ccc(-c2cnc3nonc3n2)c(F)c1`, for which the growth with DU-145 prostate was 100%; in the assay with K-562 leukemia, 68%; in the assay on MALME-3M melanoma it was 105%; with MDA-MB-231 breast it was 78%; in the assay with RXF 393 renal, 111%; in the assay on SF-268 CNS, 84.8%. For the same compound, the growth in the assay on SF-295 CNS is 109%; with SF-539 CNS, 98.6%; in the assay on UACC-257 melanoma it was 96.6%; with M14 melanoma, 97.2%; with HCT-15 colon, 78.3%; in the assay on HT29 colon, 113%. The growth in the assay with SNB-75 CNS is 96.4%; in the assay with SNB-19 CNS, 92.5%; in the assay on U251 CNS, 111%; with PC-3 prostate, 73.3%; in the assay on SK-MEL-5 melanoma it was 96.2%; in the assay with UACC-62 melanoma it was 87.6%. The growth in the assay with LOX IMVI melanoma was 93.1%; in the assay on SK-MEL-28 melanoma, 101%.

Turning to `NC(N)=N/N=C/c1ccc(Cl)cc1`, the growth with DU-145 prostate was 73.8%; with K-562 leukemia, 14%; in the assay with MALME-3M melanoma, 88.3%; in the assay on MDA-MB-231 breast, 97.5%; in the assay with RXF 393 renal, 89.3%; in the assay with SF-268 CNS, 68.5%. The growth is 81.9% in the assay on SF-295 CNS; 99.1% in the assay on SF-539 CNS; 80.7% in the assay with UACC-257 melanoma; 66.2% in the assay on M14 melanoma; 70.5% with HCT-15 colon; 35.9% in the assay on HT29 colon. The growth is 81.1% with SNB-75 CNS; 91.2% in the assay on SNB-19 CNS; 88.8% in the assay on U251 CNS; 84.8% in the assay on PC-3 prostate; 74.5% in the assay with SK-MEL-5 melanoma; 78.8% in the assay on UACC-62 melanoma. Further, the growth is 86.3% in the assay with LOX IMVI melanoma and 93.5% in the assay with SK-MEL-28 melanoma.

With `S=C(S)Oc1cccc2cccnc12`, the growth with DU-145 prostate is 105%; in the assay on K-562 leukemia it was 90.8%; in the assay on MALME-3M melanoma, 90.9%; with MDA-MB-231 breast, 111%; in the assay with RXF 393 renal, 119%; with SF-268 CNS, 109%. For the same compound, the growth with SF-295 CNS was 110%; in the assay on SF-539 CNS, 118%; in the assay with UACC-257 melanoma it was 108%; in the assay with M14 melanoma it was 105%; with HCT-15 colon, 105%; in the assay on HT29 colon it was 98%. The growth was 87% with SNB-75 CNS; 107% in the assay on SNB-19 CNS; 105% in the assay with U251 CNS; 84.7% in the assay with PC-3 prostate; 110% in the assay with SK-MEL-5 melanoma; 96.4% in the assay with UACC-62 melanoma. The growth is 98.9% in the assay on LOX IMVI melanoma and 109% in the assay with SK-MEL-28 melanoma.
